GLA inh pH 4.5: qHTS Assay for Inhibitors of Human alpha-Galactosidase at pH 4.5 | Alpha-galactosidase A (Homo sapiens), P06280 | purified enzyme, 4-MU-alpha-Gal fluorescence, pH 4.5 | activity change, negative = inhibition, % at 105 µM | 230,000 tested, under 10 active | AID 1467, 2008;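 note: 0% = full activity with enzyme and -100% = basal without enzyme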
HPGD inh: qHTS Assay for Inhibitors of HPGD (15-Hydroxyprostaglandin Dehydrogenase); Potency, µM, for inactives: at the highest dose activity change, negative = inhibition, hits mostly inhibitors; purified HPGD, NADH fluorescence kinetic, PGE2 substrate; 4.3% of 150,000 active; 15-hydroxyprostaglandin dehydrogenase [NAD(+)] (Homo sapiens), P15428; active = well fitted inhibition curve with a large enough effect, not every such curve was filed as active; inconclusive = small, poorly fitted or top-dose-only effect, or another doubt; inactive = no such curve, though single readings can be large or run the other way; note: potency is the fitted concentration of half-maximal effect
Target sequence (P15428 whole entry, looked up): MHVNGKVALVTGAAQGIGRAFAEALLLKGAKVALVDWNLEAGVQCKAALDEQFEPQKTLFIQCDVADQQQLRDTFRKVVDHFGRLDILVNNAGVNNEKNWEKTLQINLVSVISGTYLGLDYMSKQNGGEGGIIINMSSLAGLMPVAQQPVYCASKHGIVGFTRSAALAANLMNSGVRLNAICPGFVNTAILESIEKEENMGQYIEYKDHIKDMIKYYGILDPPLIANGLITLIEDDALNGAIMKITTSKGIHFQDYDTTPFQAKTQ
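NADH formation kinetics: reaction with 30 uM PGE2 and 1 mM NAD+ (final), 20 nM enzyme, Tris-HCl pH 8 with Tween 20, after 15 min compound preincubation at room temperature. Fluorescence change, last versus first of five reads.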
PNC assembly inh: High Content Assay for Compounds that inhibit the Assembly of the Perinucleolar Compartment; PC3M PTB-GFP, PNC prevalence imaging, 16 h; hits give low values; activity change (PNC), negative = inhibition, % at 10 µM; 3.1% of 140,000 active; AID 2417, 2010;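 active = readout at or below -70, meaning at least 70% loss of cells showing the perinucleolar compartment, a nuclear body marking cancer cells; inconclusive = readout between -30 and a set limit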;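 note: plate controls were DMSO wells for no effect and camptothecin positive control wells for full effect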
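PC3M cells stably expressing PTB-GFP, 750–1000 cells/well, treated 16 h at 37 °C with compound (23 nl of library stock), in duplicate. After paraformaldehyde fixation and Hoechst stain, imaged at 20x; PNC prevalence scored by image analysis.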
ALDH1A1 block: qHTS Assay for Inhibitors of Aldehyde Dehydrogenase 1 (ALDH1A1); 7.3% of 220,000 active; Aldehyde dehydrogenase 1A1 (Homo sapiens), P00352; Purified ALDH1A1, NADH fluorescence, propionaldehyde substrate; Potency, µM (doses to about 75.3 µM), without a hit: at the highest dose activity, negative = inhibition, most hits filed as inhibitors; AID 1030, 2008; active = well fitted inhibition curve with a large enough effect, not every such curve was filed as active; inconclusive = small, poorly fitted or top-dose-only effect, or another doubt; inactive = no such curve, though single readings can be large or run the other way;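 note: potency is the fitted concentration of half-maximal effect; plate controls were no enzyme wells and a reference inhibitor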
ALOX12 inhib: qHTS Assay for Inhibitors of 12-hLO (12-human lipoxygenase); Polyunsaturated fatty acid lipoxygenase ALOX12 (Homo sapiens), P18054; purified 12-hLO, xylenol orange hydroperoxide absorbance; Potency, µM (series often up to 57.1 µM), without a hit: at the highest dose activity change, negative = inhibition, most hits filed as inhibitors; 0.12% of 150,000 active; AID 1452, 2008; note: potency is the fitted concentration of half-maximal effect; nearly all actives have a fitted effect of over 55% in size
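Xylenol orange chromogenic assay: hydroperoxide from 12hLO oxidises Fe(II), giving red-shifted Fe(III)-XO absorbance. Conditions: 150 nM enzyme, 40 uM arachidonic acid, 25 mM Hepes pH 7.0, 0.01% Triton X-100, 30 min, room temperature.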
GLA spleen mod: qHTS Assay for Inhibitors and Activators of Human alpha-Galactosidase From Spleen Homogenate; Alpha-galactosidase A (Homo sapiens), P06280; human spleen homogenate, 4MU-alpha-Gal fluorescence, 40 min; Potency, µM (doses to about 80 µM), for inactives: top-dose activity change, negative = inhibition, hits mostly inhibitors; 0.008% of 240,000 active;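 note: potency is the fitted concentration of half-maximal effect; 0% = enzyme with vehicle and -100% = no enzyme basal signal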
Target sequence (P06280 32-429 limits assumed): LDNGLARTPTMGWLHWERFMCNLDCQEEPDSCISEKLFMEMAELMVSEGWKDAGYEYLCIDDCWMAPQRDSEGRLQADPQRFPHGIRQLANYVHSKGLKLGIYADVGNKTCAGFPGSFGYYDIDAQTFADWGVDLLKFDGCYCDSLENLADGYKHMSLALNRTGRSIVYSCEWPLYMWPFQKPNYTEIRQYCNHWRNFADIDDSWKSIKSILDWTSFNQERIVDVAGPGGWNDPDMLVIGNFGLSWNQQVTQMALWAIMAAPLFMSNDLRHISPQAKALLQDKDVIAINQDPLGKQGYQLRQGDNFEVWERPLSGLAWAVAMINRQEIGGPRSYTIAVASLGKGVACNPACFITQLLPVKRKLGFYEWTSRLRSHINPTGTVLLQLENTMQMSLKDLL
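qHTS titration in buffer at pH 5.0. Alpha-galactosidase activity in spleen homogenate was measured via 4-methylumbelliferone release from 1 mM fluorogenic substrate after 40 min at 37C and a pH 10 stop. AC50 came from Hill fits of control-normalized data.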
* marks the source's active call; other numbers are inactive results; u = inconclusive; x = no result shown; [ ] = another dose, or the depositor's remark. In the library only some 10% were active in any assay of this set; here they are far more common. Unless noted, calls come from the whole dose curve; as a rule, active = well fitted curve in the direction sought with a large enough effect; inconclusive = small, poorly fitted or top-dose-only effect, or another doubt; inactive = no such curve, though single readings can be large; an effect the other way counts as inactive or inconclusive. Unless noted, % is set by controls: 0 for no effect and ±100 for the full control effect.

SMILES	GLA inh pH 4.5	HPGD inh	PNC assembly inh	ALDH1A1 block	ALOX12 inhib	GLA spleen mod
O=C(O)CCCC(=O)N1CCN(c2cccc(Cl)c2)CC1	-13	-25%	-99*	u	-1%	4%
Clc1ccc2ncc(-c3nnnn3-c3ccccc3)c(-c3ccccc3)c2c1	2	-10%	u	11µM*	0%	-2%
O=c1c(Br)c(N2CCCC2)cnn1-c1ccccc1	1	-5%	29	-5%	-1%	-3%
Cc1noc(C)c1C(=O)N1CCC[C@@]2(CCN(c3cccc(-c4ccccc4)c3)C2)C1	x	-14%	x	-8%	-13%	6%
Cn1cnnc1Sc1ccc(/C=C/C(=O)c2ccc(O)cc2)cc1[N+](=O)[O-]	3	x	x	-2%	x	-4%
O=C(c1ccco1)N1CCN(C(=O)C(Cc2ccccc2)NS(=O)(=O)c2cccs2)CC1 (configuration not stated)	-3	-8%	33	14µM*	-4%	u
CC(=O)c1ccc(NC(=S)Nc2ccc(N3CCOCC3)cc2)cc1	1	x	x	22µM*	x	-5%
CCc1c(C)nc2ncnn2c1Nc1ccc(C(C)=O)cc1	0	-20%	-111*	2%	1%	-4%
CCCCOc1ccc(C(=O)Nc2ccncc2)cc1	-3	-1%	-118*	-6%	5%	-2%
O=C(c1csnn1)N1CCC2(CC1)CCN(c1ccccn1)CC2	x	-23%	x	u	-2%	-2%
O=C(NCCN1CCCCC1)c1ccc2c(c1)OCCO2	1	8.9µM*	29	-10%	3%	1%
C=CCC(c1ccccc1)N(C(C)=O)c1ccco1 (configuration not stated)	1	x	x	-9%	x	9%
O=C(CSc1nc(Nc2ccccc2)nc(N2CCOCC2)n1)N1CCc2ccccc21	3	-8%	-117*	4%	11%	6%
COc1ccc(NC(=O)Cn2c(=O)n(CC3CCCO3)c(=O)c3ccccc32)c(OC)c1 (configuration not stated)	3[21.1 µM]	x	x	0.028µM*	x	1%
Cc1nnc(SCCCN2C(=O)c3ccccc3C2=O)o1	3	-11%	-8	-7%	-1%	18%
O=C(O)Cn1c(SCc2ccccc2)nc2ccccc21	4	-5%	u	8%	-1%	-1%
CCC1=NC(c2ccc(OC)cc2OC)N(O)C1(C)C (configuration not stated)	7	-11%	13	8.9µM*	-24%	5%
COc1cc2nc(C3CCC3)nc(N3CCN(c4ccccc4OC)CC3)c2cc1OC	-8	-13%	22	28µM*	-7%	5%
C=CCOc1ccccc1/C=c1\sc2nc(=O)c(C)nn2c1=O	8	-27%	22	22µM*	-13%	-21%
CCCCCCCCC#CCC#CCC#CCCCC(=O)O	-10	-16%	x	3%	-3%	14%
Cc1cc(C)nc(SCc2nnc(SCC#N)n2-c2cccc(Cl)c2)n1	-3	16µM*	-8	9%	-1%	6%
CCCC(=O)Nc1ccccc1-c1nnn(CC(=O)Nc2ccc(OCC)cc2)n1	15	-9%	-19	10%	8%	-6%
O=C(c1ccccc1Cl)N1CCCC(c2nc3c(nnn3Cc3ccccc3)c(=O)[nH]2)C1 (configuration not stated)	-17	16µM*	15	-13%	-7%	2%
N#Cc1ccc(N2C(=O)[C@@H]3C(C(=O)c4cnccn4)=NN[C@@H]3C2=O)cc1	-1	x	x	14µM*	x	-4%
Cc1ccc(C(C2=C(O)CC(C)(C)CC2=O)C2C(=O)CC(C)(C)CC2=O)s1 (configuration not stated)	7	3.2µM*	-12	8.9µM*	-15%	3%
SMILES	GLA inh pH 4.5	HPGD inh	PNC assembly inh	ALDH1A1 block	ALOX12 inhib	GLA spleen mod
O=C(NCc1cccs1)c1ccc2c(c1)OCCO2	7	25µM*	u	4%	-1%	4%
Cn1c(CSCCOc2ccccc2)n[nH]c1=S	-2	x	x	-8%	x	5%
CCNC(=S)/C(=C(/[O-])c1ccc([N+](=O)[O-])cc1)[n+]1ccccc1	1	x	x	u	x	3%
OC[C@@H]1O[C@H](OC2[C@@H](O)[C@@H](O)C(O)O[C@@H]2CO)[C@H](O)[C@@H](O)[C@@H]1OC1O[C@H](CO)[C@@H](O)[C@H](O)[C@@H]1O (some centres not stated)	x	x	x	x	x	-5%
Nc1nonc1C(=O)NC(c1ccccc1)c1ccccc1	0	0%	6	14µM*	-1%	-6%
CCOC(=O)C1CCCN(C(=O)CCc2ccccc2)C1 (configuration not stated)	2	x	5	u	5%	3%
CCCC(=O)Nc1ccc(NC(=O)CCc2ccccc2)cn1	-1	-10%	-114*	-4%	0%	4%
COc1ccc(/C=C(\C#N)C(=O)OCC(=O)NC2CC2)cc1	-7	x	x	20µM*	x	-4%
O=C1C(Nc2ccccc2)=C2CCCC=C2N1c1ccccc1	1	x	x	13µM*	x	13%
CCC1=C2CC[C@H]3C(=O)N(CC)C(=O)[C@H]3[C@H]2[C@@]2(Cc3ccccc3)C(=O)N(CCOC)C(=O)N2C1=O	3	1%	x	-2%	2%	0%
CCCCN(C(=O)NC(=O)C1=C(N2CCOCC2)/C(=C/c2ccccc2)CC1)S(C)(=O)=O	u	u	u	u	-13%	u
COCCOC(=O)c1[nH]c2c(c1C)C(=O)CC(c1cc(OC)ccc1OC)C2 (configuration not stated)	1	-5%	-12	-2%	-4%	3%
O=C(CSc1nnc(C2COc3ccccc3O2)o1)Nc1ccc(F)cc1Cl (configuration not stated)	-6	x	x	10µM*	x	-6%
CCOc1cc(C)c(Cl)cc1S(=O)(=O)NCc1ccc2c(c1)OCO2	8	-10%	-113*	u	-9%	-2%
CCOC(=O)C1=C(O)C(=O)N(Cc2ccc(C(C)(C)C)cc2)CC1	-1	x	x	14µM*	x	0%
COc1ccccc1N1CCN(C(=O)c2cc(-c3cccc(Cl)c3)on2)CC1	9	-15%	-25	20µM*	-5%	-3%
COc1ccc(C)cc1NC(=O)C(NCC1CCCO1)c1ccccc1 (configuration not stated)	-12	-1%	-17	18µM*	0%	2%
COc1cccc(NC(=S)NCCN2CCOCC2)c1	5	-3%	-91*	13%	4%	-5%
Cc1cccc(Cn2cnc3c(nnn3Cc3ccc(F)cc3)c2=O)c1	1	14µM*	58	5%	-4%	4%
CC1=CC(C)(C)Nc2ccc(OC(=O)CN3C(=O)c4cccc5cccc(c45)C3=O)cc21	6	-21%	40	11µM*	-7%	0%
O=C(c1cc(-c2cccs2)on1)N1CCCc2ccccc21	-1	-11%	-24	14µM*	1%	0%

Bioassay records: PubChem, National Center for Advancing Translational Sciences (NCATS)
